KDM5B inhibitor = KDM5B demethylase inhibition; Q9UGL1; KDM5B demethylase, FDH-coupled NADH fluorescence (FDH is formaldehyde dehydrogenase); Potency, µM (titrated, usually from 57.7 µM), hits mostly inhibitors; actives 2.6% (n = 220,000); AID 1347165; active = well fitted inhibition curve with a large enough effect; inconclusive = small, poorly fitted or top-dose-only effect; inactive = no such curve, though single readings can be large or run the other way; also: nearly all actives have a fitted effect of over 70% in size
Target sequence (Q9UGL1 whole entry, looked up): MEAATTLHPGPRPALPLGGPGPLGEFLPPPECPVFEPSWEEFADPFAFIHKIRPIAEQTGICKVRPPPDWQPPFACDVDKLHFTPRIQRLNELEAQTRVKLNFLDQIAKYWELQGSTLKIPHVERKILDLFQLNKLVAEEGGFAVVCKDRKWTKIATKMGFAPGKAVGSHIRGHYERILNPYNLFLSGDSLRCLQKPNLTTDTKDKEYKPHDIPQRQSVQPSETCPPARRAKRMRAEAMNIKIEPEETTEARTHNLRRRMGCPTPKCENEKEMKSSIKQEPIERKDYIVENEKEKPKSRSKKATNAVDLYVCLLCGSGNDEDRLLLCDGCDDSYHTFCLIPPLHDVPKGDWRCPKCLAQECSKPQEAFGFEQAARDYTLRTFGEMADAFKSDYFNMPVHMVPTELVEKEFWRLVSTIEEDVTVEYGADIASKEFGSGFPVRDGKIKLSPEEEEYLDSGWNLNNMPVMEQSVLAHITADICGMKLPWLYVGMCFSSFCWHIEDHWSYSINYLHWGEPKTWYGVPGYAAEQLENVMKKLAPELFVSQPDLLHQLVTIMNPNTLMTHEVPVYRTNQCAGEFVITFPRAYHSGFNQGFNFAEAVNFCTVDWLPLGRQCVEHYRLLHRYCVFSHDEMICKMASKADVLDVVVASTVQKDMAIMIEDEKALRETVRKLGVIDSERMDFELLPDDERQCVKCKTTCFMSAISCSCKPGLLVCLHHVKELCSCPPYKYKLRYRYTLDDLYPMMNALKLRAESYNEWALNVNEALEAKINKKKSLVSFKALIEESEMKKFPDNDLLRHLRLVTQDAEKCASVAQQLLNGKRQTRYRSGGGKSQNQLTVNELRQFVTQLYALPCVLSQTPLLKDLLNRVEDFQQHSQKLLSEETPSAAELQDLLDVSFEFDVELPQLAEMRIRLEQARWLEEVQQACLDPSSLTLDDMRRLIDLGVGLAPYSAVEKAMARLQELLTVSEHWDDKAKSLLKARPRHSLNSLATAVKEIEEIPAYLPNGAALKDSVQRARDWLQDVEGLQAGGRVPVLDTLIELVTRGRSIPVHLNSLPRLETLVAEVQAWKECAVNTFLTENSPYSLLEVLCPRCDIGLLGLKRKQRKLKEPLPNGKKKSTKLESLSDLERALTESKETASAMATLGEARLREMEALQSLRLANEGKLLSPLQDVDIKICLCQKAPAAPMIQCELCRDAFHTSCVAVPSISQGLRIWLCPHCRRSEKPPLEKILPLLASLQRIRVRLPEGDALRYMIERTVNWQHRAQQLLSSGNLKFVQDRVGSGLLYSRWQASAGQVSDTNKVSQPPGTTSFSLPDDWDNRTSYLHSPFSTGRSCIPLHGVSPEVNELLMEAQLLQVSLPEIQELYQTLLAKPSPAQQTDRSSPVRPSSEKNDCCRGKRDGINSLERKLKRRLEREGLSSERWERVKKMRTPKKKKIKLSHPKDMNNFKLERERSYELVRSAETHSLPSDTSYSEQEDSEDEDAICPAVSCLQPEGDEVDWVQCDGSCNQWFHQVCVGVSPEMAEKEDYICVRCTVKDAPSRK
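Coupled FDH/NAD⁺ fluorescence readout. KDM5BΔAP 200 nM final; compound titration, 10 min RT preincubation; substrate mix 12.5 µM H3K4me3, 25 µM 2-OG, 50 µM Fe(II), 100 µM ascorbate, 0.25 mM NAD⁺, 0.25 U/mL FDH; ΔRFU over 30 min.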
IP6K1 inh = blocks human inositol hexakisphosphate kinase 1. AID 1645851. activity change, % (series mostly up to about 58 µM). Q92551. actives 0.81% (n = 140,000). IP6K1 kinase, ADP-Glo luminescence, 2 h; active compounds read low; in the data active = activity change below about -25%
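ADP-Glo luminescence measures ADP made by human IP6K1 during a 2 h RT reaction with ATP/IP6 (mix at 1.3 mM/130 uM); top library doses 57.5 and 19.1 uM final.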
Large screens that a line does not name were inactive. A selection: hits, their analogues and other compounds. The true share with any hit is near 2.8%.

CC(C)c1ccc(S(=O)(=O)N2C[C@@H](F)C[C@H]2C(=O)N2CCc3ccccc3C2)cc1	none
COc1ccc(-c2ccnc(N[C@H]3CO[C@H]4[C@@H]3OC[C@H]4OC(=O)Nc3cccc(C(F)(F)F)c3)n2)cc1	KDM5B inhibitor 22µM
N#Cc1ccc(CN2CC(N3CCc4ccccc43)C2)cc1	none
COc1cccc(CN2Cc3nc(Oc4ccccc4)ccc3OCC2=O)c1	none
CC(Oc1ccccc1)C(=O)N1CC(Oc2cccc(-c3nc(-c4ccccc4)no3)c2)C1 (stereo not drawn)	KDM5B inhibitor 22.4µM
O=c1ncn(Cc2ccccc2)c2ccc(-c3ccc(F)cc3)nc12	KDM5B inhibitor 35µM
O=C(NCc1ccc(F)cc1)c1nc(-c2ccc(Cl)cc2Cl)c2ccccn12	KDM5B inhibitor inconclusive
O=C(c1nc(-c2cccc(C(F)(F)F)c2)c2ccccn12)N1CCN(c2ncccn2)CC1	KDM5B inhibitor 25.1µM
Cc1cccc(C(=O)N2CCc3cc(CNS(=O)(=O)c4ccc(F)c(Cl)c4)ccc32)c1	none
Cc1nc(-c2ccc(S(=O)(=O)Nc3cccc(F)c3)cc2)co1	none (no result: IP6K1 inh)
O=C1CCN(C(=O)C2CCCC2)CCCC(C(=O)N2CCN(c3ccccn3)CC2)CCN1 (stereo not drawn)	KDM5B inhibitor inconclusive
CC(=O)Nc1cccc(-c2cnc3n[nH]c(-c4sccc4C)c3n2)c1	none
Cc1nnn2c(C(=O)N(C)C)cccc12	KDM5B inhibitor inconclusive
Cc1ccc(-c2ccc(=O)n(CC(=O)NCCc3ccccc3)n2)cc1	KDM5B inhibitor inconclusive
O=C(NCC(=O)N1CCN(c2ccccn2)CC1)c1cc2ccccc2[nH]1	KDM5B inhibitor 14µM
Cc1cc(C(F)(F)F)nn1CC(=O)NCCc1ncc(C)n1CC1CC1	none
C[S+](=O)([O-])c1ccc(-c2cc3c(cn2)CN(Cc2ccccc2)CCN3)cc1	KDM5B inhibitor 28µM
O=C(NCc1cccnc1)C1CCc2nnc(-c3cccc(C(F)(F)F)c3)n21 (stereo not drawn)	none (no result: KDM5B inhibitor)
CC(C)c1noc(-c2cccn3c(CNC(=O)c4ccco4)nnc23)n1	KDM5B inhibitor 22.4µM
CCCCCc1ccc(C(=O)Cc2ccc(OCC)cc2)cc1	none (no result: IP6K1 inh)
CC(=O)Nc1cccc(-c2cc3c(ccn3Cc3ccncc3)c(N3CCOCC3)n2)c1	KDM5B inhibitor 28µM
CCOC(=O)Cn1cc(CN2C(C(=O)OC)CN(Cc3ccc(C)cc3)CCS2(=O)=O)nn1 (stereo not drawn)	none (no result: IP6K1 inh)
Cc1nc(CN2Cc3nc(-c4ccccc4F)ccc3OCC2=O)cs1	none
O=c1ncn(CC2CC2)c2ccc(-c3ccc(F)cc3)nc12	KDM5B inhibitor 35µM
Cc1cccc(OCC(=O)N2CCC3(CC2)NC(=O)N(c2cccc(F)c2)N3)c1	none
COc1ncccc1-c1cnc2[nH]cc(CC(=O)NC3CCOCC3)c2c1	KDM5B inhibitor inconclusive
COc1ncccc1-c1cc2c(ccn2CC2CCN(C)CC2)c(N2CCOCC2)n1	KDM5B inhibitor 25µM
CCCc1nn2c(=O)cc(CN(CCC)Cc3ccc(OCC)cc3)nc2s1	none (no result: IP6K1 inh)
COc1ccc(C(O)Cn2ccn3nc(-c4ccc(C(C)C)cc4)cc3c2=O)cc1 (stereo not drawn)	none
O=C(c1ccc(C(F)(F)F)cc1)N1CCC(N2CCOC2=O)CC1	none
COc1ccc(Sc2nn3c(=O)cc(C)nc3s2)cc1	none (no result: IP6K1 inh)
Cc1noc(C)c1CC(=O)N1CCCC2(C1)Nc1cccnc1NC2=NC1CCCC1 (stereo not drawn)	KDM5B inhibitor 25.1µM
CN1CCC2(C1)CN(CC1CCOCC1)c1ccc(C(=O)Nc3ccccc3)cc12 (stereo not drawn)	KDM5B inhibitor inconclusive
CCc1ccc(C(=O)NCc2nnc3cc(-c4nc(C)no4)ccn23)cc1	KDM5B inhibitor inconclusive
Cc1cc(C)c(CNC(=O)c2cc(-c3ccnn3C)cc3c2OCCN3C)c(=O)[nH]1	KDM5B inhibitor 35µM
Cc1cccc(OCC(=O)Nc2ccccc2OCc2cc(=O)n3ccccc3n2)c1	none
O=C(NCc1ccccc1)N1CCCC(c2nccn2CC2CCC2)C1 (stereo not drawn)	none
C[C@@H]1CCN(C(=O)N2CCCC2)C[C@@H]1N(C)c1ncnc2[nH]ccc12	none (no result: KDM5B inhibitor)
COCCOc1ccc(C(=O)N[C@@H]2CN(C(=O)Nc3ccccc3C(=O)OC)CCC[C@H]2O)cc1	none
CC(=O)Nc1ccc(CN2C[C@@H](F)[C@@H](OCc3nc4ccccc4n3C)C2)cc1	KDM5B inhibitor 32µM
COCc1nc(CCNC(=O)CCCc2nc3ccccc3[nH]2)no1	none
COc1ccc(NC(=O)C2CC(=O)N(Cc3ccccc3)C2)cc1S(=O)(=O)N1CCCCC1 (stereo not drawn)	none (no result: IP6K1 inh)
O=C(Nc1ccccc1)N1CCC(Oc2ccccc2-c2nc(-c3ccccc3)no2)C1 (stereo not drawn)	KDM5B inhibitor 31.6µM
O=C([C@@H]1CCCN1Cc1cc(=O)c2cc(F)ccc2[nH]1)N1CCCCC1	KDM5B inhibitor 28µM
Cc1ccccc1Nc1sc(C(=O)c2ccccc2)c(N)c1C(=O)NCc1ccc(Cl)cc1	KDM5B inhibitor inconclusive
Cc1noc(C)c1[S+](=O)([O-])N1CCC2(C1)N=C(c1cccnc1)C(=O)N2 (stereo not drawn)	none
COc1ccc(-c2ccnc(N[C@H]3CO[C@H]4[C@@H]3OC[C@@H]4NC(=O)c3ccc(C)cc3)n2)cc1	KDM5B inhibitor inconclusive
CC(=O)N1CCCC2(C1)CN(C)c1ccc(C(=O)NCCOc3ccccc3)cc12 (stereo not drawn)	KDM5B inhibitor 32µM
CCN(CCO)C(=S)Nc1cccc(C)c1	none (no result: IP6K1 inh)
O=C(Nc1ccc(Cl)c(C(F)(F)F)c1)c1ccc(Cl)c(Cl)c1	none (no result: IP6K1 inh)
CC(=O)N1C[C@@H]2CCCN3CCC[C@@H]([C@H]23)[C@H]1CCCC(=O)N1CCN(C)CC1	KDM5B inhibitor 25.1µM
CC(=O)N1C[C@@H]2CCCN3CCC[C@@H]([C@H]23)[C@H]1CCCC(=O)N1CCN(c2ccccn2)CC1	KDM5B inhibitor 31.6µM
CC(C)CNc1ccc2c(n1)C(C)(C(=O)NC1COC1)CN(Cc1ccccc1)C2 (stereo not drawn)	KDM5B inhibitor 32µM
CC(C)CN(C)C(=O)c1cc(-c2cnn(C(C)C)c2)nc2ccc(F)cc12	KDM5B inhibitor inconclusive
CCOC(=O)CN1CCN(C(=O)CCc2cc3ccc(C)cc3[nH]c2=O)CC1	KDM5B inhibitor 25.1µM
O=C(NCc1ccccn1)C1CCN(CC2(O)CNCCOC2)CC1 (stereo not drawn)	none
C/C(=N/N(Cc1ccccc1)c1ccccc1)c1cccs1	none (no result: IP6K1 inh)
CC(C)NC(=O)N1CCC(Oc2ccccc2-c2nc(-c3ccccc3)no2)C1 (stereo not drawn)	KDM5B inhibitor inconclusive
Cc1cccc(C(=O)N2CCCC(c3nc4ccccc4[nH]3)C2)c1 (stereo not drawn)	none (no result: IP6K1 inh)
COCCCNC(=O)CCc1cc2ccccc2[nH]c1=O	KDM5B inhibitor inconclusive
CC1CCCN1C(=O)c1cc(-c2cnn(C(C)C)c2)nc2cc(F)ccc12 (stereo not drawn)	KDM5B inhibitor 28µM
CCOCC(=O)N1CCc2nc3cc(-c4ccc(OC)cc4)[nH]n3c(=O)c2C1	KDM5B inhibitor 25µM
COc1cccc(-c2cc3c(=O)n(CCNC(=O)COc4ccccc4)ccn3n2)c1	KDM5B inhibitor inconclusive
COc1ccc(C(=O)N2CCCC3(C2)Nc2cccnc2NC3=NC2CCCC2)cc1F (stereo not drawn)	KDM5B inhibitor inconclusive

From PubChem BioAssay
